The values below come from PubChem BioAssay (NCI).

Each structure is given as a SMILES string. Values joined by “and” are separate entries in the source; they are usually repeats but may differ in a detail not shown here. Equal entries are not always repeated. Compounds without any hit were thinned out: in the full panel of roughly 83,000, 20% have a hit.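 Note: values are percent growth. 100 is the growth of untreated cells, values between 100 and 0 indicate rising inhibition; between -100 and 0 indicates cell death.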 Unmarked numbers belong to inactive results. Active and inactive are the calls of the source. How the source made its calls: active means growth percent below 10; inactive means the rest.

For the test, the system named is MDA-MB-468 breast. The test can be described thus: NCI-60 one-dose screen, 48 h (100 = growth as untreated, 0 = no growth, -100 = all killed). The note with it: 10 µM unless noted.
For the compound `CCCC1(CN2c3ccccc3Sc3ccc(Cl)cc32)CCN(CC)C1` (configuration not stated), the growth is -64.2% (active).

For the compound `O=C1/C(=C/c2cccc([N+](=O)[O-])c2)COc2ccc(O)c(O)c21`, the growth was -47.8% (active).

`O=C(CSc1nc2ccccc2c(=O)n1-c1ccccc1)Nc1cccc(C(=O)/C=C/c2ccccc2Cl)c1`: the growth was 113%.

`C=CCSC(CC)(CC)C(=O)NC`: the growth is 99.3%.

`CCN1CCN(Cc2ccc(NC(=O)Nc3cccc(-n4ccc5c(NC(=O)c6ccccc6)nccc54)c3)cc2C(F)(F)F)CC1`: the growth was 20.2%.

With `CC1(C)NCCC[C@]2(C)[C@H]3CC=C4[C@@H]5C[C@@](C)(CO)CC[C@]5(C)CC[C@@]4(C)[C@]3(C)CC[C@@H]12`, the growth was 67.6%.

Turning to `CC(=Nc1ccccc1)C1=C(O)C(Cc2ccccc2)NC1=O` (configuration not stated), the growth was 15.4%.

Regarding `CC(C)=CCC[C@](C)(O)[C@H]1CC[C@]2(C)[C@@H]1CC[C@@H]1[C@@]3(C)C/C(=C/c4ccco4)C(=O)C(C)(C)[C@@H]3CC[C@]12C`, the growth is 111%.

Turning to `BrCc1cccc(C[P+](c2ccccc2)(c2ccccc2)c2ccccc2)c1`, the growth was -12.4% (active).

On to `C#Cc1ccc(NC(=O)c2ccc(/C=C/C(=O)c3nccn3C)cc2)c(F)c1`, for which the growth is 32.3%.

Regarding `C#Cc1nc(C2=C(C)C(OC(C)=O)/C(=N/OC(C)=O)C2)cs1` (configuration not stated), the growth was -60.7% (active).

As to `CCCCCCC(=O)Nc1ncc(Cc2ccc(C)cc2)s1`, the growth was 28.4%.

As for `N#Cc1ccc(N2Cc3cc(Cl)ccc3OC3=C2C(=O)N(Cc2ccccc2)C3=O)cc1`, the growth is -64.2% (active).

As for `Cc1cn(-c2cc(NC(=O)c3cncc(C#Cc4cnc5ccc(O[C@@H]6CCOC6)nn45)c3)cc(C(F)(F)F)c2)cn1`, the growth was -74.8% (active).

Take `CCCc1nn(C)c2c(=O)[nH]c(-c3cc(S(=O)(=O)N4CCN(C)CC4)ccc3OCC)nc12`: the growth is 110%.

On to `O=S(=O)(Nc1ccc(I)cc1Cl)c1ccc(-c2cnc(C3CC3)o2)cc1`, for which the growth is 20.1%.

Turning to `Nc1nc2ccc3[nH]ncc3c2c2c1CCCC2`, the growth is -46.8% (active).

As for `O=[N+]([O-])c1ccc(-c2nc(N3CCOCC3)c3c4c(sc3n2)CCCC4)cc1`, the growth is 94.8%.

For the compound `CC(=O)c1ccc(-n2c(-c3cc(-c4ccsc4)n[nH]3)n[nH]c2=S)cc1`, the growth was 97.3%.

As to `CN1CCN(Cc2ccc(NC(=O)c3cncc(C#Cc4cnccc4C#N)c3)cc2C(F)(F)F)CC1`, the growth was 90.5%.

For the compound `Cc1cc2nc3ccc(=[N+](C)C)cc-3sc2cc1N`, the growth is -13.4% (active) and -40.6% (active).

Consider `COC(=O)C1=Nc2ccc(F)cc2/C1=C\c1sc(Nc2ccc(O)cc2)nc1O`, for which the growth was 56.1%.

Take `CCCCn1c(=O)[nH]c(N)c([C@@H]2c3c([nH]c(=O)n(CCCC)c3=O)Oc3ccc4ccccc4c32)c1=O`: the growth is 113%.

Regarding `NNC(=O)Nc1ccccc1`, the growth is 104%.

Consider `O=C(NCCCNC(=O)OCc1ccc2cccc(O)c2n1)OCc1ccc2cccc(O)c2n1`, for which the growth was 11.3%.

For the compound `COc1cc(/C=C\c2cc(OC)c(OC)c(OC)c2)cc(N/C=C\C(=O)c2c[nH]c3ccccc23)c1OC`, the growth was -55.8% (active).

In the case of `Nc1ncnc2c1c(-c1ccc(Oc3ccccc3)cc1)nn2C[C@H]1SSC[C@H]1O`, the growth was -5.04% (active).

As to `CC1OC(n2c3ccccc3c3c4c(c5c6ccccc6[nH]c5c32)C(=O)N(CCN2CCOCC2)C4=O)CC(O)C1O` (configuration not stated), the growth is -10.8% (active).

As for `COc1cc2nc(Cl)nc(Nc3cccc(C(=O)/C=C/c4ccccc4)c3)c2cc1OC`, the growth was 68.9%.

On to `COc1ccc(Cn2nc(-c3cc(OC)c(OC)c(OC)c3)c3c2CCc2cnoc2-3)cc1OC`, for which the growth is -12.8% (active).

As to `NC(=O)c1cccc(-n2ccc3cc(NC(=O)Nc4ccc(Cl)c(Cl)c4)ccc32)n1`, the growth was 60.8%.

`CCn1cc(C2=C(c3cn(C)c4ncccc34)C(=O)NC2=O)c2cccnc21`: the growth was 37.2%.

Take `c1ccc2c(N3CCCCC3)ncnc2c1`: the growth was 75.9%.

For `Nc1nc(-c2ccccc2)c(CCCOc2ccc(NC(=O)CBr)cc2)c(=O)[nH]1`, the growth was 104%.

For `Brc1ccc(Oc2ccc(Nc3ncnc4onc(-c5ccccc5)c34)cc2)cc1`, the growth is 103%.

For `NS(=O)(=O)c1ccc(CN=C2NC(=O)S/C2=C\c2ccc(Br)cc2)cc1`, the growth is 97.1%.

Take `CCOC(=O)c1ccccc1NC(c1ccccc1)c1ccc2cccnc2c1O` (configuration not stated): the growth is 8.19% (active).
